EBV LMP1 NFkB = reduces LMP1-driven NF-kappaB luciferase signal | inhibition, % at 12.5 µM | LMP1-induced NF-kappaB luciferase reporter cells, luminescence | hit rate 0.69% among 350,000 | AID 504558; in the data active = inhibition above about 41%;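 also: 0% = neutral control wells and 100% = reference inhibitor control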
Peg3 promoter = Peg3 promoter activity inhibition | HeLa PEG-Prom luciferase reporter, luminescence, overnight | hit rate 1.7% among 360,000 | inhibition, % at 20 µM;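 active = inhibition of at least 50% at 20 µM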
Shn3 inh set2 = Schnurri-3 reporter inhibition in Clone20 osteoblasts; Clone20 osteoblast Shn3 3'UTR firefly luciferase, 24 h; inhibition, % at 12.5 µM; hit rate 0.52% among 360,000; AID 588674;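 active = mean inhibition of at least 75% with every replicate also reaching 75%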;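 also: 0% = median of neutral control wells and 100% = pilot-screen positive control compound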
TWEAK-Fn14 inh = TWEAK-Fn14 signaling inhibition. TWEAK-stimulated Fn14 reporter cells, luciferase luminescence, 8 h. inhibition, % at 10 µM. hit rate 2% among 360,000; in the data active = inhibition above about 50%
TRPM1 prom inh = reduces MITF-dependent TRPM1 promoter luciferase signal. hit rate 0.83% among 330,000. inhibition, % at 12.5 µM. AID 488899. SK-MEL-5 TRPM1 promoter luciferase, 24 h;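 active = mean inhibition across replicates of 60% or more, whatever share of single replicates reaches that level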
TROY signal inh = blocks TROY-dependent signaling in reporter cells; Q293 LMP1-TROYcd NF-kB luciferase reporter, 4 h; inhibition, % at 10 µM; hit rate 0.98% among 360,000; AID 1347056;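 active = compounds whose plate-normalised and pattern-corrected inhibition of the luciferase reporter signal at the single screening dose is 50% or more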
The depositor's hits bear a star; ? = inconclusive; nt = not tested or not shown. In the library only some 4.1% were active in any assay of this set; here they are far more common.

SMILES	EBV LMP1 NFkB	Peg3 promoter	Shn3 inh set2	TWEAK-Fn14 inh	TRPM1 prom inh	TROY signal inh
O=C1c2ccccc2-c2nccnc21	-7.0	-6.8	-6.8	6.6	15.4	6.2
O=C(Nc1ccccc1N1CCOCC1)c1ccc(Cl)c(S(=O)(=O)N2CCCC2)c1	5.5	8.5	7.3	6.9	-2.0	-19.5
Cc1cccc(OCC(=O)Nc2nc3ccc([N+](=O)[O-])cc3s2)c1C	1.6	5.8	14.6	-27.2	11.5	23.9
O=C(Nc1ccccc1[N+](=O)[O-])c1cncc(Br)c1	4.7	-53.5	-24.6	103.9*	-4.6	8.4
COc1ccccc1NC(=S)N1CCCc2ccccc21	-5.3	17.0	11.8	65.7*	11.5	53.9*
CC(C)Cc1nnc(NC(=O)CC(=O)Nc2ccccc2C(=O)O)s1	6.4	27.5	15.6	50.8*	-2.5	-5.1
COCC(=O)Nc1cc(Cl)ccc1C	-6.2	8.8	1.3	-1.0	13.0	-3.4
CN1CCN(CC(=O)NC(=O)NC2CCCCC2)CC1	0.9	5.4	-17.3	3.9	-1.0	-11.7
CCCc1cc(=O)n2[nH]cc(-c3ccc(Cl)cc3)c2n1	44.1*	56.8*	0.9	33.2	20.8	31.4
CCN(CC)CCNC(=O)c1c(O)c2cc(OC)c(OC)cc2[nH]c1=O	55.3*	-2.5	0.6	-17.9	2.3	-28.9
COc1ccc(C2c3ccc(O)cc3Oc3ncn4nc(-c5ccncc5)nc4c32)cc1OC (stereo not drawn)	4.0	23.6	9.3	20.8	-7.3	19.1
O=C(OCc1cccc(C(F)(F)F)c1)c1cc([N+](=O)[O-])ccc1N1CCOCC1	7.4	13.1	10.0	-16.4	-7.3	-7.0
CCS(=O)(=O)c1cc([N+](=O)[O-])c(Sc2ccccc2NC(C)=O)s1	-8.0	-5.3	-28.5	61.3*	1.9	68.4*
CCN(C(=O)c1cnc(N2CCN(c3ncccn3)CC2)c2ccccc12)c1cccc(Cl)c1	16.3	21.6	33.8	65.7*	15.9	26.2
O=C(N/N=C/c1c(F)cccc1Cl)C1CC1	2.1	-2.9	-39.2	44.5	-5.6	-22.4
Cc1ccccc1C(=O)Nc1ccc(-c2nc3ccc(C(=O)c4ccccc4)cc3[nH]2)cc1	0.6	-21.2	52.8	70.3*	2.5	nt
CN1CCN(C(=O)c2cc([N+](=O)[O-])cc([N+](=O)[O-])c2)CC1	11.0	10.3	-20.2	79.6*	nt	-3.7
Cn1nc(C(F)(F)F)c2cc(C(=O)Nc3ccc(F)cc3)sc21	0.0	4.4	7.7	-33.5	-15.1	8.8
CSc1nc(-c2ccc(Cl)cc2)nc(N)c1C#N	nt	18.4	-17.0	0.0	nt	-19.8
Oc1cccc2ccc(/C=C/c3ccccc3Cl)nc12	7.1	-199.3	-10.2	94.6*	-5.8	74.3*
CCN(Cc1ccc2c(c1)OCCO2)C(=O)CN1C(=O)NC2(CCCCC2)C1=O	5.8	-8.9	-9.1	9.0	-6.0	-23.2
O=C(O)COc1ccc(Br)cc1CP(=O)(c1ccccc1)c1ccccc1	-1.5	13.3	-4.5	-13.2	-1.0	-2.6
COc1ccccc1N1CCN(C(=O)CSc2ncccc2-c2nc3ccccc3[nH]2)CC1	21.8	15.5	31.7	56.1*	9.8	-4.6
O=C(NCc1nc(-c2ccc(C(F)(F)F)cc2)no1)Nc1ccc(OC(F)(F)F)cc1	3.1	73.7*	3.0	44.6	-7.7	20.7
Cc1nc(C)c(-c2csc(Nc3ccc(F)cc3)n2)s1	-57.4	-186.2	-46.5	31.1	-27.1	-18.3
SMILES	EBV LMP1 NFkB	Peg3 promoter	Shn3 inh set2	TWEAK-Fn14 inh	TRPM1 prom inh	TROY signal inh
O=C(Nc1ccc(Cl)c(Cl)c1)Nc1nnc(CC2=CCCCC2)s1	70.9*	23.7	47.4	28.3	29.6	22.1
O=C(CBr)Nc1c2c(nn1-c1ccccc1)CSC2	-3.7	-11.4	-28.5	-2.9	6.2	-13.2
Cc1c(CCC(=O)N2CCC(C(=O)O)(c3ccccc3)CC2)c(=O)oc2cc3oc4c(c3cc12)CCCC4	8.2	-61.0	23.2	87.4*	54.1	4.8
CN(C(=O)/C=C/c1ccc([N+](=O)[O-])s1)c1ccccc1	-78.7	5.7	4.8	40.6	69.1*	-15.5
O=C(N/N=C/c1cn(-c2ccccc2)nc1-c1cccnc1)c1cccnc1	-3.8	-6.1	-7.4	-3.7	-14.7	7.7
Cc1ccc(C2CC(C(F)F)n3ncc(C(=O)Nc4cnn(Cc5ccccc5C)c4)c3N2)cc1 (stereo not drawn)	-15.2	61.5*	8.8	12.5	-0.2	35.6
COCCCN=C1NN=C(c2cc(C)n(Cc3ccccc3Cl)c2C)CS1	15.6	-202.5	37.5	2.8	-15.9	-2.8
Cn1c(CCC(=O)O)nc2cc(S(=O)(=O)N3CCCCC3)ccc21	4.0	6.5	-82.7	6.8	1.3	-4.7
C#CCOc1c(Cl)cc(/C=C2/C(=O)ON=C2C)cc1OC	4.7	-4.7	17.4	63.0*	7.1	-5.3
O=C(CCNC(=O)c1ccco1)Nc1ccc(F)c(Cl)c1	4.7	7.2	0.9	-3.6	9.2	3.5
O=C(/C=C/c1ccc(F)cc1)c1ccccc1Br	-12.6	103.9*	-17.8	63.2*	-21.9	1.0
O=C(/C=C/c1ccc(OCc2ccccc2)c(OCc2ccccc2)c1)c1cccnc1	-10.4	36.8	88.8*	-7.9	23.9	-4.2
CCOC(=O)N1CCC(NC(=O)C2CCCN(Cc3nc(-c4cccc(C)c4)oc3C)C2)CC1 (stereo not drawn)	19.1	21.9	86.0*	14.8	72.3*	29.5
CCOc1ccc(NC(=S)N2CCC(NC(=O)C3CCCCC3)CC2)cc1	2.2	-6.8	16.9	10.6	1.7	-30.6
CC1CC(C)CN(S(=O)(=O)N2CCCC(C(=O)NC(C)c3ccccc3)C2)C1 (stereo not drawn)	-6.3	6.6	-2.5	5.3	-2.9	4.8
Cc1ccccc1CNS(=O)(=O)c1csc(C(N)=O)c1	2.9	3.4	-4.0	11.5	9.1	-25.3
O=C(Nc1nccs1)c1ccc(CSc2ccccc2)o1	nt	-376.8	-105.0	6.5	-79.6	-59.2
CCOC(=O)Cc1csc(NC(=O)c2ccc3ccccc3n2)n1	-15.4	-87.1	-21.5	-15.7	13.5	-32.4
CCCc1nnc(SCc2ccc(OCC)cc2)n1N	76.7*	8.0	-8.4	-26.0	9.4	6.5
COc1cc2c(cc1OC)C(c1ccccc1)NC(C)(C)C2 (stereo not drawn)	2.4	0.4	-8.2	12.4	-1.8	12.0
CC1(C)CCC[C@]2(C)[C@H]3Cc4cc(O)ccc4O[C@]3(C)CC[C@@H]12	-8.1	-13.8	17.9	24.5	-8.9	-11.1
Cn1nc([N+](=O)[O-])nc1S(C)(=O)=O	-8.3	49.3	11.2	54.4*	72.0*	17.5
CCOC(=O)N1CCN(C(=O)COC(=O)CN(C)S(=O)(=O)c2ccc(NC(C)=O)cc2)CC1	-6.6	11.1	-19.0	9.1	-3.7	9.8
Cc1cccc2nc(CSc3nc4[nH]ncc4c(=O)n3-c3ccccc3Cl)cc(=O)n12	0.9	-43.0	14.3	11.6	14.9	9.9
N=C(N)SCc1cn(-c2ccccc2)nc1-c1ccc(Br)cc1	-44.3	108.2*	?	0.9	58.9	9.3
